An excerpt weighted towards active compounds, which were near 17% of everything screened.
HT1080 IDH1KD tx: kills HT-1080 cells with IDH1 knockdown. HT-1080 IDH1 knockdown viability, ATP luminescence, 48 h. Potency, µM (doses to about 46.1 µM), for inactives: at the top dose activity, negative = toxicity, actives largely listed as cytotoxic. 360,000 tested, 2% active. AID 686971;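 note: 0% = DMSO wells and -100% = cell-free medium wells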
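Cytotoxicity counter-line: IDH1KD HT-1080, 48 h, CellTiter-Glo. Curves classed by r2, magnitude and activity.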
DT40 TDP1 no CPT: qHTS for Inhibitors of human tyrosyl-DNA phosphodiesterase 1 (TDP1): qHTS in cells in absence of CPT. AID 686978, 2013. 420,000 tested, 15% active. Potency, µM (highest dose often 46.2 µM), for the others: top-dose activity change, negative = growth inhibition, hits mostly inhibitors. DT40 Tdp1-/- hTDP1 cells, no CPT, ATP luminescence, 48 h; note: % is set by controls: 0 for no effect and ±100 for the full control effect; nearly all actives have a fitted effect of over 55% in size
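Compound effects on proliferation are scored in DT40 Tdp1-/-;hTDP1 cells in the absence of CPT. ATP levels (CellTiter-Glo luminescence) are recorded after a ≥48 hr, 37 °C incubation.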
TDP1 cell CPT: DT40-hTDP1 cell growth loss with CPT; chicken DT40 Tdp1-/-;hTDP1 cells + 20 nM CPT, ATP luminescence, 48 h; Potency, µM (doses to about 46.2 µM), for inactives: at the highest dose activity change, negative = growth inhibition, usual class: inhibitors; 420,000 tested, 12% active; AID 686979; note: % is set by controls: 0 for no effect and ±100 for the full control effect; nearly all actives have a fitted effect of over 55% in size
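Chicken DT40 Tdp1-/- cells complemented with human TDP1, 400 cells/well, exposed to compounds plus 20 nM camptothecin for at least 48 h at 37 C; viability read as ATP content by CellTiter-Glo luminescence.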
HepG2 tox: kills HepG2 cells in TGF-b inhibitor counter-screen; 410,000 tested, 0.76% active; HepG2 CAGA-GFP viability, ATP luminescence, 18 h; Potency, µM (series often up to 46.1 µM), for the others: at the top dose activity change, negative = cytotoxicity, hits mostly cytotoxic
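CellTiter-Glo luminescence gave cytotoxicity after 18 hours at 37 degrees C. The cells were HepG2 CAGA-GFP in 1% FBS DMEM, stimulated with 500 pg/mL TGF-beta after compound addition. %Activity was normalised to no-cell wells (complete cell-killing) and DMSO (no toxicity), and curves were fitted and classified.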
TGFb inhibitor: inhibitors of TGF-b signaling | HepG2 CAGA-GFP TGF-b/SMAD3 reporter, GFP fluorescence, 18 h; TGF-beta stimulated, 500 pg/mL final | Potency, µM (highest dose often 46.1 µM), for the others: top-dose activity, negative = inhibition, hits mostly inhibitors | 410,000 tested, 1.2% active; note: % is set by controls: 0 for no effect and ±100 for the full control effect; nearly all actives have a fitted effect of over 65% in size
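Smad-responsive CAGA-GFP expression was quantified in HEPG2 cells exposed to compounds and 500 pg/mL final TGF-beta for 18 h at 37 degrees C; unstimulated wells defined full inhibition.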
HT1080-NT tox: kills 2HG-producing HT-1080-NT fibrosarcoma cells. HT-1080-NT fibrosarcoma viability, CellTiter-Glo ATP luminescence, 48 h. Potency, µM (doses to about 46.1 µM), without a hit: at the highest dose activity, negative = less viability, actives largely listed as cytotoxic. 360,000 tested, 1.6% active. AID 686970;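 note: NT is the 2HG producing partner of a matched IDH1 knockdown line; 0% = DMSO-treated cells and -100% = media-only wells without cells; nearly all actives have a fitted effect of over 55% in size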
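Viability by CellTiter-Glo luminescence after 48 h compound exposure at 37C of HT-1080-NT cells (750/well, RPMI, 5% FBS). % activity scaled between DMSO wells and medium-only wells, then curve-fitted and categorized by curve class.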
The depositor's hits bear a star; ? = inconclusive; nt = no result shown; [ ] = dose if it differs, or a comment. Calls come from the whole dose curve; as a rule, active = well fitted curve in the direction sought with a large enough effect; inconclusive = small, poorly fitted or top-dose-only effect, or another doubt; inactive = no such curve, though single readings can be large; an effect the other way counts as inactive or inconclusive. Potency is the fitted concentration of half-maximal effect.

SMILES | HT1080 IDH1KD tx | DT40 TDP1 no CPT | TDP1 cell CPT | HepG2 tox | TGFb inhibitor | HT1080-NT tox
N#C/C(=C\c1ccncc1)c1nc2ccccc2[nH]1 | -1.2% | ? | ? | -25.3% | 2.5% | -22.6%
O=C(NCCN1CCOCC1)c1cnn(-c2nccc(-c3cc4ccccc4o3)n2)c1C1CC1 | nt | ? | 18.4µM* | nt | nt | nt
CCCCCCCCCCCCN1[C@@H](CC(=O)OC)c2cc(F)cc(F)c2S1(=O)=O | 2.3% | 18.4µM* | ? | -16.4% | 0.7% | 5.9%
Cc1ccc(S(=O)(=O)c2nc(-c3ccccc3)oc2N2CCN(c3ccccc3)CC2)cc1 | nt | 20.6µM* | 16.4µM* | -15.6% | -9.6% | nt
COc1cc(S(=O)(=O)N2CCCCC2)ccc1NC(=O)c1ccccc1Cl | -4.3% | 16.4µM* | 16.4µM* | -22.0% | ? | -17.6%
CC(=O)Nc1cc(-c2cccc(NS(C)(=O)=O)c2)cn2c(-c3cccc(C(F)(F)F)c3)cnc12 | ? | 18.4µM* | 18.4µM* | -10.0% | ? | ?
O=C(NCCc1ccccc1)C1CCCN(S(=O)(=O)c2cccc3nonc23)C1 (configuration not stated) | -6.8% | ? | -13.5% | -1.9% | -7.6% | -3.8%
Cc1ccc(C(=O)C(OC(=O)CNS(=O)(=O)c2ccccc2)c2ccccc2)cc1 (configuration not stated) | 7.9% | 2.1% | 4.2% | -2.3% | ? | -0.3%
COc1ccc(OC)c(C(=O)Nc2c(O)ccc3ccccc23)c1 | -16.1% | 16.4µM* | 20.6µM* | -3.4% | -3.2% | -11.7%
Cc1ccc(Nc2nc(C)nc3c2oc2ccccc23)cc1 | -17.8% | ? | ? | -31.4% | ? | -16.9%
Cn1c2c(c(=O)n(C)c1=O)C1(C(=O)Nc3ccccc31)C(C#N)=C(N)O2 (configuration not stated) | 8.6% | ? | 14.6µM* | -7.5% | -18.1% | 3.6%
COc1cc(C(=O)NCc2ccc3c(c2)OCO3)c([N+](=O)[O-])cc1OC | 4.7% | -13.8% | -4.8% | 0.6% | 13.5% | 7.9%
O=C(NC(=S)N1CCN(Cc2ccc3c(c2)OCO3)CC1)c1ccc(Cl)cc1 | -22.0% | 20.6µM* | ? | -31.8% | -27.2% | -22.2%
CCOC(=O)/C=C/c1ccc2c(c1)S(=O)(=O)N(C1CCCC1)[C@H]2CC(=O)OCC | nt | ? | ? | 0.4% | 2.6% | nt
Cc1nc2ccccn2c1C(=O)CSc1ccccc1Cl | -25.2% | 16.4µM* | 16.4µM* | -20.3% | -1.4% | -7.2%
Nc1c(C(=O)NC2CCCC2)c2nc3ccccc3nc2n1/N=C/c1ccco1 | -4.6% | -28.1% | 0.9% | -3.0% | -10.0% | -2.4%
c1ccc2c(c1)nc(N1CCOCC1)c1ccccc12 | -16.7% | -16.7% | -27.4% | 1.2% | 0.5% | -17.5%
c1cc2c(cc1C1CCCN1)OCCCO2 (configuration not stated) | 17.4% | -10.0% | -6.2% | 2.4% | ? | 9.7%
CC1CCCCN1CCCNC(=O)C1CCN(c2nnc(-n3cccc3)s2)CC1 (configuration not stated) | -2.4% | 18.7% | -3.6% | -11.9% | -25.7% | 0.7%
Cn1c(=O)c2c(nc(NCc3ccc4c(c3)OCO4)n2Cc2ccccc2)n(C)c1=O | ? | ? | ? | -20.0% | -25.8% | ?
CCc1cc2c(N3CCN(C(=O)c4ccco4)CC3)ncnc2s1 | -3.0% | ? | ? | 2.7% | 6.9% | -9.6%
CCOC(=O)[C@H]1[C@H]2COc3ccc(C)cc3[C@@H]2N2C(=O)CN(Cc3ccc(Cl)cc3)C(=O)[C@@]12C | 4.9% | 1.6% | -25.5% | -2.7% | 6.3% | -0.8%

Bioassay records (PubChem)
